Bioassay records as filed in PubChem BioAssay.
TLR9-MyD88 block – TLR9-MyD88 interaction inhibition | Q9NR96+Q99836 | CHO BLA complementation TLR9-MyD88, CCF4 FRET ratio | inhibition, % at 4.98 µM | 0.21% of 340,000 active;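 active means inhibition above the mean over all tested compounds plus 3 SD, cut at about 21% in these data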;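 further: 0% = DMSO only wells and 100% = clavulanate BLA inhibitor control wells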
TMEM16A inh – mouse TMEM16A channel inhibition, primary screen. AID 588511. 1.2% of 310,000 active. normalized B-score (activity score, 25-100; higher = stronger inhibition) at 10 µM. Q8BHY3. HEK293 TMEM16A/YFP iodide influx fluorescence, ionomycin;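 active means ratio plate-corrected score three or more library SD toward inhibition, starting fluorescence score within five deviations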;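 further: score derived from kinetic fluorescence span divided by baseline fluorescence per well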
GRK2 inh – blocks RNA aptamer binding to human GRK2. P25098. 0.59% of 330,000 active. bead flow cytometry, FAM-aptamer displacement from GRK2. inhibition of aptamer binding, % at 10 µM. AID 488847;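 active means inhibition of aptamer binding above 40%, roughly 3 SD of noise, on plates passing a quality check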;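 further: median bead fluorescence of bound FAM aptamer so fluorescent compounds give negative values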
NOD2-RIPK2 inh – NOD2-RIPK2 protein interaction inhibition; CHO BLA complementation NOD2-RIPK2, CCF4 ratio; inhibition, % at 4.98 µM; 0.38% of 360,000 active; O43353; in the data active means inhibition above about 21%;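 further: 0% = vehicle only and 100% = reference blocker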
Target sequence (O43353 whole entry, looked up): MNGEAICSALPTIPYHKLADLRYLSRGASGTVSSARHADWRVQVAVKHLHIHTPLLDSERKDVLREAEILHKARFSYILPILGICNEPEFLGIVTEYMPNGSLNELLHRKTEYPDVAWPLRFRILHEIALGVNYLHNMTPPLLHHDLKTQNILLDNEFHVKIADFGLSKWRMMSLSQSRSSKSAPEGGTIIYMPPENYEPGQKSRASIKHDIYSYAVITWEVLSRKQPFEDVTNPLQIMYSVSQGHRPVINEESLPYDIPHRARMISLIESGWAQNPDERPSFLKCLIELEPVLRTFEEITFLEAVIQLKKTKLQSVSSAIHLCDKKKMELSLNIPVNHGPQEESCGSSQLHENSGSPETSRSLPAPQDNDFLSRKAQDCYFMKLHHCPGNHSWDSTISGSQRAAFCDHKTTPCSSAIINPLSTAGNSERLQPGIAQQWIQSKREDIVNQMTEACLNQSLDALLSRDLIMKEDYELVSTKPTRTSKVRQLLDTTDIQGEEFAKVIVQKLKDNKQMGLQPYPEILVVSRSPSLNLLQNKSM
TMEM16A act – activates or potentiates the mouse TMEM16A chloride channel; B-score at 10 µM; AID 623877; HEK293 TMEM16A/YFP-H148Q/I152L, iodide quench fluorescence; stronger effect = lower value; 0.3% of 340,000 active; Q8BHY3;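 active means fluorescence-ratio B-score plate-corrected deviation score at least 3 library SD below zero, with starting fluorescence score within 5 deviations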;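 further: channel opened by trigger with iodide after compound preincubation; score built on the fluorescence ratio of max minus min over baseline; more negative score means more quench and so TMEM16A activation or potentiation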
TLR4-MyD88 BLA – blocks binding of human TLR4 to MyD88; HeLa CL3-4 TLR4/MyD88 BLA complementation, FRET ratio; inhibition, % at 8.4 µM; 0.18% of 200,000 active; in the data active means inhibition above about 25%;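 further: 0% = vehicle and 100% = reference inhibitor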
* marks the source's active call; other numbers are inactive results; i = inactive; · = no result shown. Hits are enriched below; roughly 2.2% of the tested compounds scored in any of these assays.

SMILES | TLR9-MyD88 block | TMEM16A inh | GRK2 inh | NOD2-RIPK2 inh | TMEM16A act | TLR4-MyD88 BLA
CCOc1cccc(C2/C(=C(/O)c3ccc4c(c3)CC(C)O4)C(=O)C(=O)N2CCCn2ccnc2)c1 (stereo unspecified) | 9 | i | 22 | 8 | i | ·
O=C1NC(=O)/C(=C/c2cccc3ccccc23)S1 | -8 | i | 1 | -9 | i | ·
Cc1ccc(S(=O)(=O)c2ccc(Cl)cc2)cc1S(=O)(=O)N(C)CC(=O)O | 1 | i | 1 | -19 | i | -3
NC(=O)NC1NC(=O)NC1=O (stereo unspecified) | -6 | i | 0 | -6 | i | ·
Cc1ccc(NC(=O)c2ccccc2NS(=O)(=O)c2ccc(Cl)s2)cc1S(=O)(=O)N1CCOCC1 | -13 | 25* | 0 | -2 | i | -5
CCc1nc2c(OCCOc3ccc(F)cc3)cccn2c1N(C)C(=O)CC(C)C | · | · | · | -13 | · | ·
O=C(Nc1cc(C(F)(F)F)cc(C(F)(F)F)c1)[C@H]1O[C@@H](n2ccc(=O)[nH]c2=O)[C@H](O)[C@@H]1O | · | · | · | 4 | · | ·
O=S(=O)(Nc1nc2ccccc2nc1Nc1cccc(S(=O)(=O)N2CCCCC2)c1)c1ccccc1 | -6 | 100* | 0 | -5 | i | -3
Cc1ccc(NC(=O)C2C3C=CC4(CN(Cc5cccnc5)C(=O)C24)O3)cc1F (stereo unspecified) | -3 | i | 3 | -15 | i | -4
O=C(O)Cc1ccc(NC(=O)CCN2C(=O)c3ccc([N+](=O)[O-])cc3C2=O)cc1 | -11 | · | · | -3 | -6.3* | -27
c1nc(SSc2ncnc3nc[nH]c23)c2[nH]cnc2n1 | -8 | · | · | -1 | i | ·
CSc1ccc(CN2CCC2(C)C(=O)Nc2cccc(NS(C)(=O)=O)c2)cc1 (stereo unspecified) | · | · | · | 14 | · | ·
C=CCn1c(=S)sc2c(=O)[nH]cnc21 | · | i | 1 | -9 | i | ·
Cc1cccc(C)c1-n1cccc1/C=C1/C(=N)N2C(=NC1=O)SN=C2S(C)(=O)=O | -1 | 25* | 6 | -12 | i | -3
COC(=O)Cc1ccc(NC(=O)c2ccc(NC(=O)c3ccco3)cc2)cc1 | -3 | i | 1 | -7 | i | -10
CC(C)(Sc1ccc(CCN(CCCCC2CCCCC2)C(=O)NC2CCCCC2)cc1)C(=O)O | -3 | 100* | 0 | 2 | i | ·
COC(=O)CC1OCC=C2CN3CCC45C6=CC(=O)C(=O)C([N+](=O)[O-])=C6NC4C1C2CC35 (stereo unspecified) | · | · | · | -9 | · | ·
Cc1cc(OCC(=O)NNC(=S)NC(=O)c2ccc(Br)o2)ccc1Cl | 4 | 25* | 0 | 1 | -4.6* | ·
Nc1c2c(nc3sc4c(c13)CCCCC4)CCCCC2 | 3 | 25* | 0 | 4 | i | -6
O=C(Nc1ccc2c(c1)CCC2)c1cc2ccccc2o1 | 1 | i | 4 | 2 | -5.7* | 3
CSc1ccccc1NC(=O)CN(C)Cc1cccc(Cl)c1 | 10 | i | 0 | 1 | -39* | 5
Cc1ccccc1C(=O)N1CCN(c2ncccn2)CC1 | -1 | i | 0 | -1 | i | ·
Cc1onc(-c2ccccc2Cl)c1C(=O)Oc1cc(N)n(S(=O)(=O)c2ccc(F)cc2)n1 | 7 | 25* | 3 | 7 | i | -14
CCC(C(=O)OCC(=O)Nc1cc(Cl)ccc1Cl)c1ccccc1 (stereo unspecified) | 11 | 25* | 2 | 3 | i | -16
COc1cccc(C2=NOC(C(=O)NC(C)C)C2)c1 (stereo unspecified) | -6 | 25* | 0 | -10 | i | 7
SMILES | TLR9-MyD88 block | TMEM16A inh | GRK2 inh | NOD2-RIPK2 inh | TMEM16A act | TLR4-MyD88 BLA
CC(=O)Oc1ccc(-c2cccc(C(=O)O)c2)cc1 | 4 | i | 1 | -6 | i | 8
CCOC(=O)c1c(NC(C)=O)sc2c(OCC(O)CNC(C)(C)C)c(Br)ccc12 (stereo unspecified) | -3 | i | 0 | 11 | -7.1* | 0
O=C(NC1CC1(c1ccccc1)c1ccccc1)c1ccccc1 (stereo unspecified) | -10 | · | · | 4 | -9.3* | ·
COC1=CC(=O)OC(c2ccc(C(F)(F)F)cc2)C1 (stereo unspecified) | · | · | · | -9 | · | ·
CS(=O)(=O)Nc1ccccc1C(=O)Nc1cccc(Cl)c1 | 1 | 25* | 2 | -3 | i | -12
O=C(C1=C[C@@H](c2ccccc2)C[C@@H](OCCCCO)O1)N1CCOCC1 | -9 | 100* | 0 | -7 | i | -2
O=C(NCCN1C(=O)S/C(=C\c2cccs2)C1=O)c1ccco1 | 5 | i | 0 | -1 | i | 13
O=C(CSc1nnc2c(n1)[nH]c1ccccc12)Nc1nncs1 | -23 | i | 0 | -13 | i | ·
O=CNC(n1cnc2c(N3CCOCC3)ncnc21)C(Cl)(Cl)Cl (stereo unspecified) | -2 | i | 2 | 0 | -7.2* | ·
COc1ccc([C@@H]2CC(=O)[C@@H]3CN(S(=O)(=O)c4ccc(C)cc4)[C@H](c4ccccc4)C[C@@H]3N2S(=O)(=O)c2ccccc2)cc1 | · | · | · | -10 | · | ·
CCOC(=O)CN(C(=O)CNC(=O)c1ccco1)C(C(=O)NC1CCCC1)c1ccccc1OCC (stereo unspecified) | 3 | i | 2 | 5 | i | 6
CCOC(=O)c1ccc(NC(=O)Cn2nc(C)c3ccccc3c2=O)cc1 | 3 | i | 1 | -10 | i | ·
O=C(O)c1cccc(Cn2c(Cl)c(/C=N/Nc3ccccc3)sc2=O)c1 | -7 | i | 1 | 0 | -35* | -12
CC(=O)c1ccccc1C(=O)N1CCC(n2nccc2NC(=O)C2CC2)CC1 | 1 | i | 1 | -8 | i | ·
O=C(COC(=O)c1cc([N+](=O)[O-])ccc1N1CCOCC1)c1ccccc1Cl | -9 | i | 57* | -15 | i | ·
COc1cc(C(=O)NNC(=O)/C=C/c2ccco2)cc(OC)c1OC | 3 | · | 42* | -2 | i | ·
CCCCN(C(=O)C1CC(=O)N(c2ccc(CC)cc2)C1)c1c(N)n(CCC)c(=O)[nH]c1=O (stereo unspecified) | -11 | · | · | -12 | i | ·
S=C1Nc2ccccc2CS1 | -8 | · | · | -7 | · | ·
C#CCNC(=O)C[C@@H]1C[C@@]2(C(=O)OC)CC(C)(C)CC=C2N(CCCCCCCC)C1=O | · | · | · | 11 | · | ·
CC(=O)C1=C(O)C(=O)N(c2ccc(C(=O)O)cc2)C1c1ccccc1 (stereo unspecified) | -6 | i | 0 | -10 | -14* | -4
COc1cc(/C=N/NC(=O)CCn2c3ccccc3c3ccccc32)ccc1O | 1 | 25* | 3 | -3 | i | -20
CCn1c(SCC(=O)N/N=C/c2c[nH]c3ccccc23)nnc1-c1ccc(C(C)(C)C)cc1 | -5 | 25* | 0 | -15 | i | 12
c1ccc(Nc2ccnc(Nc3ccccc3)n2)cc1 | 3 | 25* | · | -8 | i | ·
O=C(Nc1ccc(N2CCOCC2)c(Cl)c1)c1cc2ccccc2o1 | -1 | 25* | 0 | -6 | i | 14
